Our source for the Potency values is PubChem BioAssay AID1345085 (National Center for Advancing Translational Sciences (NCATS), 2018).

Records with an inconclusive call do not appear. The source made the active and inactive calls. Calls follow the shape of the dose curve; as a rule, active = well fitted cell-killing curve with a large enough effect; inconclusive = small, poorly fitted or top-dose-only effect, or effect the other way; inactive = no such curve, though single readings can be large or run the other way. *1 amine or outer side, *2 acyl side, *3 side chain or, on linkers, in order; H or OH if unused. Where a SMILES comes first, the peptide text is derived from it. Bridges are numbered along the chain shown (N, C = ends). Roman numbers before positions name the chains, in order. [ ]: non-standard residue; d: D form. Actinocin(9to1) = Cc1c2oc3c(C)ccc(C(=O)[*:1])c3nc-2c(C(=O)[*:2])c(N)c1=O; NMeV = CN[C@H](C(=O)O)C(C)C; Sar = CNCC(=O)O
Potency is read from the fitted curve at half-maximal effect.

For the test, the system named is SKOV3. The experiment in a line: Confirmatory qHTS for gynecologic anti-cancer compounds from libraries of approved drugs and bioactive compounds. Also: nearly all actives have a fitted effect of over 55% in size. To be noted: gynecologic cancer cell panel viability, ATPlite luminescence, 48 h; series mostly up to 57.6 µM. The method in brief:
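Seeding 1,000 cells per well preceded overnight (16 h) attachment, after which 48 h drug treatment across 57.5 uM–0.977 nM (11 points) was applied. Remaining cellular ATP, detected by ATPlite luminescence, defined IC50.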
(In general: Quantitative high-throughput screening tests each substance at several concentrations.)
Turning to `NS(=O)(=O)OC[C@@H]1C[C@@H](n2ccc3c(N[C@H]4CCc5ccccc54)ncnc32)C[C@@H]1O`, the Potency result was “inactive”.
Under `CN(c1nccc(=O)[nH]1)C1CCN(c2nc3ccccc3n2Cc2ccc(F)cc2)CC1` stands “inactive”; under `CNC(=O)c1ccccc1Sc1ccc2c(/C=C/c3ccccn3)n[nH]c2c1`, 19.3 µM (active); under `COc1cc(N2CCC(N)CC2)ccc1Nc1ncc(Cl)c(-c2c[nH]c3ccccc23)n1`, 21.7 µM (active).
Under `COc1ccc2c(c1)c(CC(=O)O)c(C)n2C(=O)c1ccc(Cl)cc1` stands “inactive”; under `Nc1ccccc1NC(=O)c1ccc(CNc2nccc(-c3cccnc3)n2)cc1`, 0.432 µM (active); under `CC(=O)NCC(=O)N1C2CCC1c1cc(Nc3ncc(C(F)(F)F)c(NC4CCC4)n3)ccc12` (stereo not given), 17.2 µM (active).
In the case of `CC(C)C[C@H](NC(=O)[C@H](CCc1ccccc1)NC(=O)CN1CCOCC1)C(=O)N[C@@H](Cc1ccccc1)C(=O)N[C@@H](CC(C)C)C(=O)[C@@]1(C)CO1` it was 13.7 µM (active); in that of `C[C@@]1(C(=O)Nc2ccc(F)nc2)CCCN1c1nc(Nc2cc(C3CC3)[nH]n2)c2cccn2n1`, 3.43 µM (active).
For `CNCc1ccc(-c2[nH]c3cc(F)cc4c3c2CCNC4=O)cc1`, the Potency result is “inactive”.
For the compound `c1nc2nc(Nc3ccc(N4CCOCC4)cc3)nc(NC3CCCCC3)c2[nH]1`, the Potency result was “inactive”.
For the compound `Cc1c2oc3c(C)ccc(C(=O)N[C@@H]4C(=O)N[C@H](C(C)C)C(=O)N5CCC[C@H]5C(=O)N(C)CC(=O)N(C)[C@@H](C(C)C)C(=O)O[C@@H]4C)c3nc-2c(C(=O)N[C@@H]2C(=O)N[C@H](C(C)C)C(=O)N3CCC[C@H]3C(=O)N(C)CC(=O)N(C)[C@@H](C(C)C)C(=O)O[C@@H]2C)c(N)c1=O` (I: T[dV]P[Sar][NMeV] / II: T[dV]P[Sar][NMeV]; ester I:1-I:C, II:1-II:C; linker I:N-II:N via Actinocin(9to1)), the Potency was 0.544 µM (active).
Under `CCn1c(-c2nonc2N)nc2c(C#CC(C)(C)O)ncc(OCC3CCCNC3)c21` (stereo not given) stands “inactive”; under `CC(Oc1ccc2[nH]nc(/C=C/c3cnn(CCO)c3)c2c1)c1c(Cl)cncc1Cl` (stereo not given), 3.06 µM (active); under `Cc1c(C)n(Cc2ccc(-c3ccccc3C(=O)O)cc2)c2ccc(C(=O)N[C@@H](C)c3ccc([N+](=O)[O-])cc3)cc12`, “inactive”.
Under `Cc1cnc(Nc2ccc(F)cc2Cl)nc1-c1c[nH]c(C(=O)NC(CO)c2cccc(Cl)c2)c1` (stereo not given) stands “inactive”.
In the case of `CCC1C(=O)N(C)c2cnc(Nc3ccc(C(=O)NC4CCN(C)CC4)cc3OC)nc2N1C1CCCC1` (stereo not given) it was 0.109 µM (active); in that of `C=CC(=O)Nc1cc2c(Nc3ccc(F)c(Cl)c3)ncnc2cc1OCCCN1CCOCC1`, 24.3 µM (active).
In the case of `c1cc(N[C@@H]2CCNC2)nc(-c2cnc3ccc(-c4cn[nH]c4)cn23)c1`, the Potency entry is “inactive”.
For the compound `COc1ccc2cc3[n+](cc2c1OC)CCc1cc2c(cc1-3)OCO2`, the Potency entry was “inactive”.
In the case of `Cc1cc(C(C)Nc2ccccc2C(=O)O)c2nc(N3CCOCC3)cc(=O)n2c1` (stereo not given) it was 3.06 µM (active).
For `CCc1c2c(nc3ccc(O)cc13)-c1cc3c(c(=O)n1C2)COC(=O)[C@]3(O)CC`, the Potency is 0.0243 µM (active).
Under `CCOc1ccc(Nc2nc(-c3c(C)nc4ccccn34)cs2)cc1` stands “inactive”; under `CC(Oc1cc(-n2cnc3ccc(CN4CCN(C)CC4)cc32)sc1C(N)=O)c1ccccc1C(F)(F)F` (stereo not given), 19.3 µM (active).
As for `CN(C)C1CCN(C(=O)c2ccc(NC(=O)Nc3nc(N4CCOCC4)nc(N4CCOCC4)n3)cc2)CC1`, the Potency was 0.109 µM (active).
In the case of `CCCCN(CCCC)C(=O)CN1C[C@H](c2ccc3c(c2)OCO3)[C@@H](C(=O)O)[C@@H]1c1ccc(OC)cc1` it was “inactive”.
Under `NC(=O)Nc1cc(-c2cccc(F)c2)sc1C(=O)NC1CCCNC1` (stereo not given) stands 5.44 µM (active).
With `Cc1cnc(Nc2cccc(CN3CCOCC3)c2)nc1Nc1cccc(S(=O)(=O)NC(C)(C)C)c1`, the Potency is 10.9 µM (active).
In the case of `C=CC(=O)Nc1cccc(Oc2nc(Nc3ccc(N4CCN(C)CC4)cc3)ncc2Cl)c1` it was 1.72 µM (active); in that of `NC(=O)c1cnc(-c2ccc(C3(N)CCC3)cc2)c(-c2ccccc2)c1`, 9.68 µM (active).
